Reference: PubChem BioAssay (NCATS)
Values joined by “and” are separate entries in the source; they are usually repeats but may differ in a detail not shown here. Equal values may be shown once. Results filed as inconclusive are left out. Active and inactive are the calls of the source. Unless noted, calls follow the shape of the dose curve; as a rule, active = well fitted curve in the direction sought with a large enough effect; inconclusive = small, poorly fitted or top-dose-only effect, or another doubt; inactive = no such curve, though single readings can be large; an effect the other way counts as inactive or inconclusive.

Tests used:
[1] = Cell Viability - SH-SY5Y (AID 544); conditions: SH-SY5Y neuroblastoma cell viability; viability change, negative = cytotoxic: at 92.2 µM (top of the series);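 also: cells exposed to compound for 40 hours; 0% = DMSO alone and -100% = 100 µM tamoxifen; nearly all actives have a fitted effect of over 55% in size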
Outline: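 Cytotoxicity is scored as a concentration-dependent fall in intracellular ATP in human SH-SY5Y cells treated 40 hr in complete culture medium. Potency is expressed as AC50 from a Hill equation fit.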

[2] = Cell Viability - Mesenchymal (AID 546);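 also: cells exposed to compound for 40 hours before reading; 0% = DMSO only and -100% = 100 µM tamoxifen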
Outline: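 Normal human renal glomerulus-derived kidney mesenchymal cells, 1000 per well in complete medium, were treated with compounds for 40 hr at 37 °C. Viability was read as intracellular ATP by CellTiter-Glo luminescence; AC50 values came from Hill-equation fits of qHTS concentration-response data.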

[3] = Cellular Toxicity (caspase-3) HUV-EC-C (AID 656);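 also: 0% = DMSO basal and 100% = 100 µM tamoxifen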
Outline: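 Luminescent Caspase-Glo 3/7 readout after 16 h, 37 °C compound exposure of HUV-EC-C endothelial cells, 1000 per well, complete medium. AC50 derived by Hill fitting, with DMSO as baseline and 100 uM tamoxifen as full activation.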

[4] = Cellular Toxicity (caspase-3) SHSY5Y (AID 657)
Outline: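 Luminescent Caspase-Glo 3/7 read-out, 1 hr room temperature, follows 16 hours of compound treatment of SH-SY5Y cells at 37 °C. Normalization: DMSO basal, 10 uM staurosporine as 100%; AC50 values from Hill-equation concentration-response fits.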

[5] = Cellular Toxicity (caspase-3) Mesangial (AID 660);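 also: combined caspase 3 and 7 activity read by Caspase-Glo luminescence; cells exposed to compound for 16 h before the caspase read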
Outline: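 Concentration-response qHTS: compound-induced rise in caspase 3/7 luminescence in human mesangial cells after 16 h, normalized to DMSO and 100 uM tamoxifen controls.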

[6] = Cellular Toxicity (caspase-3) H-4-II-E (AID 663); conditions: Potency: caspase-3 activation;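 also: cells exposed to compound for 16 hr before readout; 0% = DMSO basal and 100% = 100 µM tamoxifen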
Outline: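 Luminescence from caspase-cleaved aminoluciferin substrate, read 20 min after reagent addition, reports caspase 3/7 activation in rat H-4-II-E cells after 16 hr compound exposure. Normalized to DMSO (basal) and 100 uM tamoxifen (100%); AC50 from Hill fits.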

[7] = target: Cytochrome P450 3A4 (Homo sapiens) (UniProt P08684); assay: qHTS Assay for Inhibitors and Substrates of Cytochrome P450 3A4 (AID 884); also: nearly all actives have a fitted effect of over 50% in size; also: potency is read from the fitted curve at half-maximal effect
Cytochrome P450 3A4 (Homo sapiens), sequence (P08684 whole entry, looked up): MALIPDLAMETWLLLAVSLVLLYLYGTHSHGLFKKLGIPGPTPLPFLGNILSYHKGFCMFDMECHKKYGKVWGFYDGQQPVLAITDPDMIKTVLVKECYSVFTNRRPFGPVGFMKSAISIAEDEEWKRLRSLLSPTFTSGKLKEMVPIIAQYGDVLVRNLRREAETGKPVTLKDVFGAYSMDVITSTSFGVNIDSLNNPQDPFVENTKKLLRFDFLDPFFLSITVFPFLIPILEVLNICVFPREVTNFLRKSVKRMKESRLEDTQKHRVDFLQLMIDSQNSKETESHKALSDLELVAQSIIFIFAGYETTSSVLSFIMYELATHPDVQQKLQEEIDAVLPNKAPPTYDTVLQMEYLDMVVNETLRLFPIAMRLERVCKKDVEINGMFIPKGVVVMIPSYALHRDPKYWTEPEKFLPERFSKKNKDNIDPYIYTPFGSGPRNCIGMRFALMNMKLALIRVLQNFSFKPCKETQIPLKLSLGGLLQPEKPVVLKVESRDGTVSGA
Outline: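 20 nM human CYP3A4 with 25 uM Luciferin-PPXE (at KM) in 200 mM KPO4, preincubated 10 min with compound; NADPH regeneration started a 60 min RT reaction. Luciferin detected by luminescence, normalized to 57 uM ketoconazole as full inhibition.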

[8] = MultiTox-Fluor Cytotoxicity Assay - LYMP1-001 - Live Cells (AID 947);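 also: 0% = DMSO only and full inhibition = tetraoctylammonium bromide control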
[9] = Cell Viability - LYMP1-002 - Assay at 16 hr (AID 948);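 also: 0% = DMSO alone and full effect = 92 µM tetraoctylammonium bromide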
Outline: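 ATP luminescence (CellTiter-Glo) was measured after 16 hr compound exposure at 37 C of 2500 lymphoblastoid LYMP1-002 cells per well. Concentration-response curves were fitted with the Hill equation to give AC50.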

[10] = Cell Viability - LYMP2-005 (AID 967);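 also: plate controls were DMSO only for no effect and 92 µM tetraoctylammonium bromide control for full effect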
Outline: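 LYMP2-005 human lymphoblastoid cells (2500/well) were treated with compounds for 24 h at 37 C. Intracellular ATP was then measured by CellTiter-Glo luminescence after 30 min at room temperature. AC50 values came from Hill-equation fits of qHTS concentration-response data.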

[11] = Cell Viability - LYMP2-017 (AID 972); also: % is scaled to controls: 0 for no effect and ±100 for the full control effect; nearly all actives have a fitted effect of over 55% in size
Outline: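 Steps: plate 2500 lymphoblastoid cells per well; incubate 5 hr at 37 C; add compound across a concentration series and incubate 24 hr at 37 C; add CellTiter-Glo and read luminescence after 30 min at room temperature; fit Hill curves for AC50.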

[12] = Cell Viability - LYMP2-023 (AID 975);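 also: cellular ATP measured by luciferase luminescence as viability proxy; plate controls were DMSO only for no effect and 92 µM tetraoctylammonium bromide control for full effect; nearly all actives have a fitted effect of over 55% in size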
Outline: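 Concentration-dependent drop in intracellular ATP measures acute cytotoxicity in a human lymphoblastoid line treated for 24 hours in complete culture medium. AC50 values are taken from Hill-equation fits of qHTS data.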

[13] = Cell Viability - LYMP2-002 (AID 977);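 also: plate controls were DMSO only for no effect and 92 µM tetraoctylammonium bromide for full effect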
Outline: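 Luminescent ATP readout (CellTiter-Glo, 30 min room temperature) after 24 h compound exposure at 37 C of a human lymphoblastoid line, 2500 cells/well. AC50 values derived by standard Hill fitting of qHTS concentration-response data.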

[14] = qHTS assay for small molecule disruptors of the mitochondrial membrane potential - 1 hr assay (AID 651754; calls by dose curve; also: nearly all actives have a fitted effect of over 35% in size; also: potency is read from the fitted curve at half-maximal effect)
Outline: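 Steps: seed HepG2 cells and let attach overnight; pin-transfer compound or vehicle; incubate 1 hr at 37C; add Mito-MPS dye for 30 min; read two-channel fluorescence for monomer and aggregate forms.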

[15] = qHTS assay for small molecule disruptors of the mitochondrial membrane potential - 5 hr assay (AID 651755; calls by dose curve; also: nearly all actives have a fitted effect of over 40% in size; also: potency is read from the fitted curve at half-maximal effect)
Outline: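 HepG2 cells, attached overnight at 37C, were exposed to compound or DMSO for 5 hr at 37C, 5% CO2. Mito-MPS dye was then added for 30 min, and fluorescence read at 490/535 nm (monomers) and 540/590 nm (aggregates).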

[16] = target: Tumor necrosis factor (Homo sapiens) (UniProt P01375); assay: qHTS assay to identify small molecules that stimulate Tumor Necrosis Factor-alpha (TNF-alpha) secretion (AID 651757; active = well fitted curve in the direction sought with a large enough effect in the signal ratio; the % refers to the signal ratio; also: 0% is about no effect)
Tumor necrosis factor (Homo sapiens), sequence (P01375 whole entry, looked up): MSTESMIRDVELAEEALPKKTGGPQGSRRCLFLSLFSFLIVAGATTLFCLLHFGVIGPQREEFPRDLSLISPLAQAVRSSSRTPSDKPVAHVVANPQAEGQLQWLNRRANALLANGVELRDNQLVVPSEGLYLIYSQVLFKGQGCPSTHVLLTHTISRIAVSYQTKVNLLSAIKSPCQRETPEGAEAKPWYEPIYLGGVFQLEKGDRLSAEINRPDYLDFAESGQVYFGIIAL
Outline: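 Secreted TNF-alpha from compound-treated THP-1 cells (17 hrs, 37 C) was quantified with a homogeneous time-resolved fluorescence antibody assay.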

[17] = qHTS assay for environmental chemicals that activate the Aryl hydrocarbon Receptor (AhR) signaling pathway (AID 651777); conditions: 1A2-DRE human hepatoma cells, luciferase, 24 h; activation: hits give high values; also: % of control where 0% means no effect; nearly all actives have a fitted effect of over 15% in size
Outline: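 Human hepatoma 1A2-DRE cells, stably carrying a dioxin response element and CYP1A2 promoter driving luciferase, were exposed to compounds for 24 hr at 37 C and 5% CO2. Luciferase signal was then read after 30 min One-Glo at room temperature.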

[18] = target: Nuclear receptor ROR-gamma (Homo sapiens) (UniProt P51449); assay: qHTS assay for small molecule antagonists of the retinoid-related orphan receptor gamma (ROR-gamma) signaling pathway (AID 651802);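 also: CHO cells with doxycycline-induced ROR-gamma expression; luciferase reporter luminescence driven by ROR response element; % is scaled to controls: 0 for no effect and ±100 for the full control effect; nearly all actives have a fitted effect of over 60% in size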
Nuclear receptor ROR-gamma (Homo sapiens), sequence (P51449 whole entry, looked up): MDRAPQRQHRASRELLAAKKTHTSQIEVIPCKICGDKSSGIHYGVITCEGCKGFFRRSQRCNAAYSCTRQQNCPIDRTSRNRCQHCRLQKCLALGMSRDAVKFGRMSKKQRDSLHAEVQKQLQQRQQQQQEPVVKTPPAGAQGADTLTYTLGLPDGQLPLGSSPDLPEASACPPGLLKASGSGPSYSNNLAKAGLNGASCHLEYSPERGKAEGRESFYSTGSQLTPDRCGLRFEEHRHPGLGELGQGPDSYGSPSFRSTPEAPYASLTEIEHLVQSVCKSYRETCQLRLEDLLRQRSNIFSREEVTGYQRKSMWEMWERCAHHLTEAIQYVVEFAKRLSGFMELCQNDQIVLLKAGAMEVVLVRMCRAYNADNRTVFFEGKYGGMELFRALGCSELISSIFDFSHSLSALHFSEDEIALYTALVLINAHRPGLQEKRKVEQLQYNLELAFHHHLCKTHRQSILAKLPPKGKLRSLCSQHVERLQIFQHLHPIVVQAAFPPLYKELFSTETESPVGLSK
Outline: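 Antagonism is scored as a fall in luminescence from a RORE-luciferase reporter in CHO cells expressing ROR under a TET-inducible promoter, measured 16hr after doxycycline induction in the presence of compound.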

[19] = target: Nuclear receptor subfamily 1 group I member 2 (Rattus norvegicus) (UniProt Q9R1A7); assay: qHTS assay for small molecule activators of the rat pregnane X receptor (rPXR) signaling pathway (AID 651751; call rule not given here; also: 0% is about no effect); conditions: rPXR reporter cells, luciferase (One-Glo), 24 h
Nuclear receptor subfamily 1 group I member 2 (Rattus norvegicus), sequence (Q9R1A7 whole entry, looked up): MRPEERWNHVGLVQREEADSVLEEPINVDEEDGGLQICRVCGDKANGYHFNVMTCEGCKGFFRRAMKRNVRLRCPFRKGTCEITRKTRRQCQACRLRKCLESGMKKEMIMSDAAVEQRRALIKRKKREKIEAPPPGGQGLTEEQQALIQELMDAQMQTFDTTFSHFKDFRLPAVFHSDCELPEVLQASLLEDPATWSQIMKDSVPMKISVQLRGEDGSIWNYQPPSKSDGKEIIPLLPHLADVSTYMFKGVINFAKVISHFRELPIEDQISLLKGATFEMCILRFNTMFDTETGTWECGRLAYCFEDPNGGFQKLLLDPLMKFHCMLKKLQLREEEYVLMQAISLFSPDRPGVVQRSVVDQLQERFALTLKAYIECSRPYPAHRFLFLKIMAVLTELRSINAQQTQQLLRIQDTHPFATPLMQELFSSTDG

[20] = MultiTox-Fluor Cytotoxicity Assay - LYMP1-002 - Live Cells (AID 955); also: % is scaled to controls: 0 for no effect and ±100 for the full control effect
Outline: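 Cytotoxicity in the human lymphoblastoid line LYMP1-002 is measured as loss of live-cell protease activity after 16 h treatment in complete culture medium. AC50 is derived from Hill-equation fits of qHTS concentration-response data.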

O=C(O)CBr
inactive: Potency [1] | Potency [2] | outcome [3] | outcome [4] | outcome [5] | Potency [6] | Potency [7] | outcome [8] | outcome [9] | Potency [10] | Potency [11] | Potency [12] | Potency [13] | Potency [14] | Potency [15] | outcome [16] | activation [17] -0.817% | Potency [18] | max response [19] 2.42%

Nc1ccc2ccccc2c1
inactive: Potency [1] | Potency [2] | outcome [4] | outcome [5] | Potency [6] | outcome [8] | outcome [9] | outcome [20] | Potency [10] | Potency [11] | Potency [12] | Potency [13] | Potency [14] | Potency [15] | outcome [16] | Potency [18]

Cl/C=C/CCl
inactive: Potency [1] | Potency [2] | outcome [3] | Potency [6] | Potency [7] | outcome [8] | outcome [9] | outcome [20] | Potency [10] | Potency [11] | Potency [12] | Potency [13] | Potency [14] | Potency [15] | outcome [16] | Potency [18] | max response [19] -4.52%

CN(C)C(=O)Nc1cccc(C(F)(F)F)c1
inactive: Potency [1] | Potency [2] | outcome [3] | outcome [4] | outcome [5] | Potency [6] | Potency [7] | outcome [8] | outcome [9] | outcome [20] | Potency [10] | Potency [11] | Potency [13] | Potency [14] | Potency [15] | outcome [16] | activation [17] -0.624% and 0.852% | Potency [18] | max response [19] 16.9% and 5.91%

Oc1ccc(Cl)c(Cl)c1
active: Potency [14] 33.5 µM | Potency [15] 42.2 µM
inactive: Potency [1] | Potency [2] | outcome [3] | outcome [4] | outcome [5] | Potency [6] | Potency [7] | outcome [8] | outcome [9] | outcome [20] | Potency [10] | Potency [12] | Potency [13] | outcome [16] | activation [17] 1.35% | max response [19] -0.245%

CC(C)CC(C)N (configuration not stated)
inactive: Potency [1] | Potency [2] | outcome [3] | outcome [4] | outcome [5] | Potency [6] | Potency [7] | outcome [8] | outcome [9] | Potency [10] | Potency [11] | Potency [12] | Potency [13] | Potency [14] | Potency [15] | outcome [16] | activation [17] 0.111% | Potency [18] | max response [19] 0.275%

CCOP(=S)(OCC)SCCSCC
inactive: Potency [1] | outcome [3] | outcome [4] | outcome [5] | Potency [6] | outcome [8] | outcome [9] | outcome [20] | Potency [10] | Potency [11] | Potency [12] | Potency [13] | Potency [14] | Potency [15] | outcome [16] | activation [17] 1.01% and -2.18% | Potency [18] | max response [19] 1.52% and -3.09%

BrCC(Br)C1CCC(Br)C(Br)C1 (configuration not stated)
inactive: Potency [2] | outcome [3] | outcome [4] | outcome [5] | Potency [7] | outcome [8] | outcome [9] | outcome [20] | Potency [10] | Potency [11] | Potency [12] | Potency [13] | Potency [14] | Potency [15] | outcome [16] | activation [17] -0.172% | Potency [18] | max response [19] -6.51%

Oc1c(Cl)cccc1Cl
inactive: Potency [1] | Potency [2] | outcome [3] | outcome [4] | Potency [6] | Potency [7] | outcome [8] | outcome [9] | outcome [20] | Potency [10] | Potency [11] | Potency [12] | Potency [13] | Potency [14] | Potency [15] | outcome [16] | activation [17] 0.939% | Potency [18] | max response [19] 5.06%

C=CCBr
inactive: Potency [1] | Potency [2] | outcome [3] | outcome [4] | outcome [5] | Potency [6] | Potency [7] | outcome [8] | outcome [9] | outcome [20] | Potency [10] | Potency [11] | Potency [12] | Potency [13] | Potency [14] | Potency [15] | outcome [16] | Potency [18] | max response [19] 1.14%

Clc1cccc(Cl)c1
inactive: Potency [1] | outcome [3] | outcome [4] | outcome [5] | Potency [6] | Potency [7] | outcome [8] | outcome [9] | Potency [10] | Potency [11] | Potency [12] | Potency [13] | Potency [14] | Potency [15] | outcome [16] | activation [17] -1.27% | Potency [18] | max response [19] 1.78%

COc1c(C(C)(C)C)cc([N+](=O)[O-])c(C)c1[N+](=O)[O-]
inactive: Potency [1] | outcome [3] | outcome [4] | outcome [5] | Potency [6] | Potency [7] | outcome [8] | outcome [9] | outcome [20] | Potency [10] | Potency [11] | Potency [12] | Potency [13] | Potency [14] | Potency [15] | outcome [16] | activation [17] 0.103% | Potency [18] | max response [19] 5.88%

ClCC(Br)CBr (configuration not stated)
inactive: Potency [1] | Potency [2] | outcome [3] | outcome [4] | outcome [5] | Potency [6] | Potency [7] | outcome [8] | outcome [9] | outcome [20] | Potency [10] | Potency [11] | Potency [13] | Potency [14] | Potency [15] | outcome [16] | activation [17] -0.863% | Potency [18] | max response [19] 0.571%

S=c1[nH]c2ccccc2[nH]1
inactive: Potency [1] | Potency [2] | outcome [3] | outcome [5] | Potency [6] | outcome [9] | outcome [20] | Potency [10] | Potency [11] | Potency [13] | Potency [14] | Potency [15] | activation [17] 1.98% | max response [19] -7.5%
active: Potency [7] 10 µM

Clc1ccccc1
inactive: Potency [1] | Potency [2] | outcome [3] | outcome [4] | outcome [5] | Potency [6] | Potency [7] | outcome [8] | outcome [9] | Potency [10] | Potency [11] | Potency [12] | Potency [13] | Potency [14] | Potency [15] | outcome [16] | activation [17] -0.0364% | Potency [18] | max response [19] -2.96%
